# Inconclusive results are not listed. Values without a mark were called inactive. The source made the active and inactive calls. Calls come from the whole dose curve; as a rule, active = well fitted inhibition curve with a large enough effect; inconclusive = small, poorly fitted or top-dose-only effect; inactive = flat fitted curve, though single readings scatter.
# System: HEK293
# Assay: Cytotoxic Profiling of Annotated Libraries Using Quantitative High-Throughput Screening (AID 1296008); note: nearly all actives have a fitted effect of over 60% in size
# Conditions: Five cell lines viability, CellTiter-Glo ATP luminescence, 48-72 h; max response: active compounds read low
# Source text: Cell-based phenotypic screening is a commonly used approach to discover biological pathways, novel drug targets, chemical probes and high-quality hit-to-lead molecules. Many hits identified from high-throughput screening campaign are ruled out through a series of follow-up potency, selectivity/specificity, and cytotoxicity assays. Prioritization of molecules with little or no cytotoxicity for a more in-depth downstream evaluation influence the future direction of projects, so cytotoxicity profiling of the screening libraries at early stage is essential for increasing the likelihood of candidate success. […] For the annotated library, we also examined the primary targets and mechanistic pathways regularly associated with cell death. To our knowledge, this is the first study to use high-throughput screening to profile large libraries for cytotoxicity assessment in both normal and cancer cell lines. In summary, the results generated here constitutes a valuable resource for the scientific community and provides insight on identifying cytotoxic compounds with particular mechanisms of action, and prioritizing compounds with suitable cytotoxicity profile for further evaluation.
# A pintool (Kalypsys) was used to transfer 23 nL of compound solution to the 1536-well assay plates. After 48 or 72 hr incubation at 37 degree Celsius, 5% CO2 and 95% humidity, 2.5 uL of CellTiter-Glo (Promega) was dispensed into each well using a dispenser (Aspect Automation, St. Paul, MN) with solenoid valves (Lee Valves, Westbrook CT). Plates were left at room temperature for 10 min before imaging the ATP-coupled luminescence using a ViewLux microplate imager (PerkinElmer, Waltham, MA).
# % is set by controls: 0 for no effect and ±100 for the full control effect; potency is the fitted concentration of half-maximal effect.
Compound,max response [%],outcome,Potency
CN(C)CCc1c[nH]c2ccc(O)cc12,-2.05,–,–
CN(C)CCc1c[nH]c2cccc(O)c12,-13.6,–,–
O=C(CBr)Nc1ccc(Cl)cc1C(=O)c1ccccc1F,-0.335,–,–
CCN(Cc1ccc(Cl)nc1)/C(=C/[N+](=O)[O-])NC,–,inactive,–
CC(C)[N+](C)(CCC(C(N)=O)(c1ccccc1)c1ccccc1)C(C)C,-1,–,–
CCC1(c2ccccc2)CCC(=O)NC1=O (stereo not given),-5.95,–,–
NC1(c2ccccc2)CCCCC1,–,–,38.2 µM (active)
CCC(OC(C)=O)C(CC(C)NC)(c1ccccc1)c1ccccc1 (stereo not given),–,–,31 µM (active)
CC(CC(C(N)=O)(c1ccccc1)c1ccccc1)N(C)C (stereo not given),–,inactive,–
CCCCCCCCC(=O)NCc1ccc(O)c(OC)c1,-94.9,–,–
COc1ccc2[nH]cc(CCN(C(C)C)C(C)C)c2c1,-7.74,–,–
Sc1ccccc1Cl,-0.79,–,–
NC(=O)OCCCc1ccccc1,3.07,–,–
COc1cc(CC#N)cc(OC)c1OC,-3.74,–,–
CC(C(O)c1ccccc1)N(C)C/C=C/c1ccccc1 (stereo not given),-9.94,–,–
Cc1ccc([N+](=O)[O-])[c]2c1[O][Hg]2,–,–,1.06 µM (active)
NC(=O)CN1CCCC1=O,–,inactive,–
CC#C[C@]1(O)CC[C@H]2[C@@H]3C[C@H](C)C4=CC(=O)CC[C@]4(C)[C@H]3CC[C@@]21C,–,–,23.7 µM (active)
C[C@]12CC[C@H]3[C@@H](CCC4=CC(=O)CC[C@@]43C)[C@@H]1CC[C@@H]2C(=O)O,-4.71,–,–
C[N+]1(C)[C@@H]2CC[C@H]1CC(OC(=O)C(CO)c1ccccc1)C2 (stereo not given in full),–,inactive,–

Compound,max response [%],outcome,Potency
CC1Sc2c(C(=O)O)c(=O)c3cc(F)c(N4CCNCC4)cc3n21 (stereo not given),4.19,–,–
Nc1ccc(Cl)cc1C(=O)c1ccccc1F,-6.5,–,–
COc1cc(N)c(Cl)cc1C(=O)NC1CN2CCC1CC2 (stereo not given),-0.75,–,–
CNC(=O)NC(O)C(Cl)(Cl)Cl (stereo not given),2.62,–,–
Cc1nnc2n1-c1sc(CCC(=O)N3CCOCC3)cc1C(c1ccccc1Cl)=NC2,–,inactive,–
O=C(O)Cc1ccccc1,-7.97,–,–
CC[n+]1c(-c2ccccc2)c2cc(N)ccc2c2ccc(N)cc21,–,–,0.596 µM (active)
Cc1ncc2n1-c1ccc(Cl)cc1C(c1ccccc1F)=NC2,-4.93,–,–
COc1ccc(C(=O)N2CCCC2=O)cc1,–,inactive,–
CCCC(C)C1(CC)C(=O)N=C(S)NC1=O (stereo not given),–,inactive,–
CCN(CC)C(C)C(=O)c1ccccc1 (stereo not given),-27.4,–,–
CC(C)NCC(O)c1ccc(N)c(C#N)c1 (stereo not given),–,inactive,–
CCOC(=O)c1ncn2c1CN(C)C(=O)c1c(I)cccc1-2,-11.8,–,–
CC(CC(C#N)(c1ccccc1)c1ccccc1)N(C)C (stereo not given),–,–,24.3 µM (active)
O=c1n(Cl)c(=O)n(Cl)c(=O)n1Cl,-82.7,–,–
CCC(=O)OC1(c2ccccc2)CCN(C)CC1,-12.2,–,–
C[C@@H]1CC[C@H]2[C@@H](C)C(=O)O[C@@H]3O[C@@]4(C)CC[C@@H]1[C@]32OO4,–,–,2.37 µM (active)
CCC1(c2cnc[nH]2)Cc2ccccc2C1,-9.84,–,–
ClCCCN1CCN(c2cccc(Cl)c2)CC1,–,inactive,–
NCc1cccnc1,-4.51,–,–

# From PubChem BioAssay (NCATS)
